# Bioassay records: PubChem, National Center for Advancing Translational Sciences (NCATS)
# Most compounds without a hit are left out; they make up all but 19% or so of the library.
# HT1080 IDH1KD tx = qHTS for induction of synthetic lethality in tumor cells producing 2HG: qHTS for the HT-1080-IDH1KD cell line. HT-1080 IDH1 knockdown viability, ATP luminescence, 48 h. Potency, µM (doses to about 46.1 µM), inactives show at the top dose activity, negative = toxicity, usual class: cytotoxic. 360,000 compounds, 2% hits. AID 686971, 2013;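 further: potency means the concentration at half of the fitted maximal effect; 0% = DMSO wells and -100% = cell-free medium wells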
#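 Knockdown cells (IDH1KD HT-1080) received compounds 2 h after plating at 750 cells/well and were kept 48 h at 37 °C in 5% FBS RPMI. A CellTiter-Glo luminescence read gave % activity for curve fitting.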
# IL1B secr inh = qHTS for Inhibitors of Inflammasome Signaling: IL-1-beta AlphaLISA Primary Screen; THP-1 LPS/ATP IL-1B secretion, AlphaLISA, 16 h; stronger effect = lower value; activity change, % at 57.5 µM; 360,000 compounds, 4.7% hits; in the data active means activity change below about -50%; inconclusive means mostly about -30% to -49%
#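 Secreted IL-1B measured by AlphaLISA bead assay after 16 h compound exposure of THP-1 cells; compounds (final up to 57.5 uM) added 1 h before LPS (250 ng/mL) and ATP (1.25 mM) stimulation; lower signal means less secretion.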
# HT1080-NT tox = qHTS for induction of synthetic lethality in tumor cells producing 2HG: qHTS for the HT-1080-NT fibrosarcoma cell line; Potency, µM (top dose mostly 46.1 µM), without a hit: at the top dose activity, negative = less viability, usual class: cytotoxic; 360,000 compounds, 1.6% hits; HT-1080-NT fibrosarcoma viability, CellTiter-Glo ATP luminescence, 48 h;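 further: NT is the 2HG producing partner of a matched IDH1 knockdown line; potency means the concentration at half of the fitted maximal effect; 0% = DMSO-treated cells and -100% = media-only wells without cells; nearly all actives have a fitted effect of over 55% in size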
#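 Luminescent CellTiter-Glo readout after 48 hours of compound exposure at 37 degrees C defined viability of HT-1080-NT cells. Activity was normalized to DMSO wells and cell-free media wells; concentration-response curves were fitted and assigned curve classes.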
# TDP1 cell noCPT = qHTS for Inhibitors of human tyrosyl-DNA phosphodiesterase 1 (TDP1): qHTS in cells in absence of CPT. Potency, µM (titrated, usually from 46.2 µM), without a hit: at the highest dose activity change, negative = growth inhibition, actives largely listed as inhibitors. 420,000 compounds, 15% hits. DT40 Tdp1-/- hTDP1 cells, no CPT, ATP luminescence, 48 h; further: potency means the concentration at half of the fitted maximal effect; nearly all actives have a fitted effect of over 55% in size
#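 A cellular qHTS used chicken DT40 cells lacking endogenous Tdp1 but carrying stably transfected human TDP1. Compounds were applied without camptothecin, and cell growth kinetics were judged by ATP-dependent luminescence after ≥48 hr.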
# TDP1 cell CPT = qHTS for Inhibitors of human tyrosyl-DNA phosphodiesterase 1 (TDP1): qHTS in cells in presence of CPT | chicken DT40 Tdp1-/-;hTDP1 cells + 20 nM CPT, ATP luminescence, 48 h | 420,000 compounds, 12% hits | Potency, µM (top dose mostly 46.2 µM), without a hit: at the highest dose activity change, negative = growth inhibition, actives largely listed as inhibitors; further: potency means the concentration at half of the fitted maximal effect; nearly all actives have a fitted effect of over 55% in size
#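 Chicken DT40 Tdp1-/- cells stably complemented with human TDP1 were seeded at 400 cells/well in medium containing 20 nM camptothecin, exposed to pin-transferred compounds, and grown at 37 °C for at least 48 hr. Viability was read as ATP luminescence.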
# * marks the source's active call; other numbers are inactive results; ? = inconclusive; . = not tested or not shown; [ ] = remark or other dose. Unless noted, the call rests on the fitted dose curve; in most records, active means well fitted curve in the direction sought with a large enough effect; inconclusive means small, poorly fitted or top-dose-only effect, or another doubt; inactive means no such curve, though single readings can be large; an effect the other way counts as inactive or inconclusive. Unless noted, on the % scale 0 is the no-effect control and ±100 the full control effect.
SMILES,HT1080 IDH1KD tx,IL1B secr inh,HT1080-NT tox,TDP1 cell noCPT,TDP1 cell CPT
O=[N+]([O-])c1ccc(COc2cccc(CN3CCOCC3)c2)cc1,4%,-15,-2%,23µM*,18µM*
Cc1ccc(C(=O)OCC(=O)NC(C)c2ccccc2)cc1C (configuration not stated),0%,5,-5%,4%,2%
CCc1cc(=O)oc2cc(C)cc(OC(C)C(=O)NC3CCN(Cc4ccccc4)CC3)c12 (configuration not stated),-6%,-63*,-16%,?,?
CC(=O)c1ccc(N2CCCCC2)c(F)c1,25%,-21,13%,-21%,1%
CCN(CC)S(=O)(=O)c1ccc(Cl)c(NC(=O)COC(=O)c2ccc([N+](=O)[O-])o2)c1,6%,5,-3%,-4%,?
O=S(=O)(c1cccc(Cl)c1)n1c(/C=C/c2ccccc2Cl)nc2ccccc21,.,.,.,13µM*,18µM*
COc1ccc2ccc(O)c(CN(C)CC(=O)Nc3ccccc3C(F)(F)F)c2c1,-30%,-23,?,?,21µM*
Fc1ccc(NCc2nnc3n2CCCCC3)cc1Cl,.,.,.,0%,-4%
CCNC(=S)NNC(=O)c1ccccc1OC(F)F,-5%,17,4%,-4%,-5%
CCC(C(=O)NCc1ccccc1)n1c(CSCCOc2ccccc2)nc2ccccc21 (configuration not stated),-4%,-6,3%,?,23µM*
CC(C)C[C@H]1CNC(=S)N1CC1CCCN1C[C@H](Cc1ccccc1)N1C[C@H](Cc2ccc(O)cc2)N(CC2CCCCC2)C1=S (some centres not stated),?,?,-27%,?,?
CCOc1cc(/C=N/NC(=O)C(=O)N/N=C/c2ccc(O)c(OCC)c2)ccc1O,12%,10,11%,-1%,0%
COc1ccc(Cl)cc1S(=O)(=O)N1CCC(C(=O)NCCC2=CCCCC2)CC1,-11%,-17,2%,?,23µM*
COc1cc(C(=O)N=c2sccn2C)c([N+](=O)[O-])cc1OC,-1%,-4,12%,6%,-10%
COc1cc(/C=C/CN2CCC(C(=O)NC(c3ccc(F)cc3)c3ccc4ccccc4n3)CC2)ccc1OC(C)=O (configuration not stated),?,-62*,16µM*,15µM*,?
CC(C)(C)NC(=O)CN(Cc1cccs1)C(=O)C1COc2ccccc2O1 (configuration not stated),14%,-9,-1%,-24%,-25%
O=C(CSc1nc(Nc2ccccc2)nc(N2CCOCC2)n1)NC1CCCCC1,-6%,-6,-8%,?,?
CCOC(=O)[C@@H]1[C@H]2COc3cc(OC)ccc3[C@@H]2N2C(=O)N(c3ccc(OC)cc3)C(=O)[C@]12C,19%,-14,0%,-24%,-5%
NC(Cc1ccc(Cl)cc1)c1csc(Nc2ccc(C(=O)NCCCO)cn2)n1 (configuration not stated),?,0,15µM*,?,?
c1ccc(-c2ccc(-c3nc(-c4ccccn4)no3)cc2)cc1,13µM*,-4,10µM*,10µM*,12µM*
Cc1noc(C)c1-c1nc(NCc2cccs2)c2ccccc2n1,.,.,.,23µM*,?
O=C(Nc1ccc(Oc2ccccc2)cc1)C1CCN(c2c3c(nc4ncnn24)CCC3)CC1,-9%,-91*,-26%,18µM*,15µM*
COc1cc(NC(=O)CCCNC(=O)Cn2cnc3sc(C)c(C)c3c2=O)cc(OC)c1OC,1%,40,-3%,-22%,10%
